Source: PubChem BioAssay AID1159580 (chemical genetic matrix, 2015)
Several values for one entry are separate records, joined by “and”; a condition that tells them apart may be missing. Equal values may be shown once. The campaign covered roughly 5,500 compounds. About 2,000 (36%) were called active. Another 18% or so got no clear call; they are omitted. Cut-off read from the data, not from the text of the source: active = normalized growth mostly below about 0.91 (no sharp cut-off); inconclusive = no clear call, values can overlap the other calls; inactive = mostly above about 0.92. This is one part of the list.

Assay: chemical genetic growth profiling, strain panel (AID 1159580);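 note: tested at 20 µM; growth read once vehicle control cultures reached saturation at 30 °C; 1 = growth at the plate median or of vehicle wells; lower values mean less growth of the strain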
Settings: S. cerevisiae deletion strains, growth OD

Measured: normalized growth

NC[C@H](O)c1ccc(O)c(O)c1
inactive: locus YAL013W, strain DEP1, active compounds read low 1.01 | locus YAL021C, strain ccr4, active compounds read low 0.984 | locus YAL026C, strain drs2, active compounds read low 0.99 | locus YAL030W, strain snc1, active compounds read low 1.01 | locus YBL061C, strain skt5, active compounds read low 1.01 | locus YBR009C, strain hhf1, active compounds read low 1.01 | locus YBR021W, strain FUR4, active compounds read low 1.01 | locus YBR023C, strain chs3, active compounds read low 1.02 | locus YBR171W, strain sec66, active compounds read low 0.996 | locus YBR229C, strain ROT2, active compounds read low 1.01 | locus YBR231C, strain swc5, active compounds read low 0.984 | locus YBR279W, strain paf1, active compounds read low 1.02 | locus YCL011C, strain gbp2, active compounds read low 0.999 | locus YCL016C, strain dcc1, active compounds read low 1.02 | locus YCL029C, strain bik1, active compounds read low 1.01 | locus YCL061C, strain MRC1, active compounds read low 1.01 | locus YCL069W, strain vba3, active compounds read low 0.991 | locus YCR088W, strain abp1, active compounds read low 1.01 | locus YDL005C, strain med2, active compounds read low 1 | locus YDL035C, strain GPR1, active compounds read low 1.01 | locus YDL040C, strain nat1, active compounds read low 1.01 | locus YDL074C, strain BRE1, active compounds read low 0.986 | locus YDL101C, strain DUN1, active compounds read low 1.01 | locus YDL134C, strain PPH21, active compounds read low 1.02 | locus YDL185W, strain tfp1, active compounds read low 1.01 | locus YDL192W, strain arf1, active compounds read low 1.01 | locus YDR001C, strain nth1, active compounds read low 1 | locus YDR069C, strain doa4, active compounds read low 0.981 | locus YDR101C, strain arx1, active compounds read low 1 | locus YDR137W, strain rgp1, active compounds read low 1.06 | locus YDR150W, strain NUM1, active compounds read low 1 | locus YDR159W, strain sac3, active compounds read low 1.01 | locus YDR162C, strain NBP2, active compounds read low 1 | locus YDR195W, strain ref2 1.01 | locus YDR297W, strain sur2, active compounds read low 1.01 | locus YDR318W, strain mcm21, active compounds read low 1.03 | locus YDR334W, strain swr1, active compounds read low 0.984 | locus YDR335W, strain msn5, active compounds read low 0.999 | locus YDR388W, active compounds read low 1.02 | locus YDR392W, strain spt3, active compounds read low 0.987 | locus YDR502C, strain sam2, active compounds read low 1.02 | locus YEL003W, strain gim4, active compounds read low 0.986 | locus YEL037C, strain rad23, active compounds read low 0.986 | locus YEL061C, strain CIN8 (second series), active compounds read low 0.985 | locus YEL061C, strain CIN8, active compounds read low 1.01 | locus YER015W, strain faa2, active compounds read low 0.99 | locus YER016W, strain bim1, active compounds read low 1 | locus YER110C, active compounds read low 1.02 | locus YER111C, strain swi4, active compounds read low 0.98 | locus YER155C, strain BEM2 (second series), active compounds read low 1 | locus YER155C, strain BEM2, active compounds read low 1.02 | locus YER167W, strain BCK2, active compounds read low 1.02 | locus YFR010W, strain ubp6, active compounds read low 0.953 | locus YGL078C, strain dbp3, active compounds read low 1.01 | locus YGL086W, strain mad1, active compounds read low 0.991 | locus YGL167C, strain pmr1, active compounds read low 1 | locus YGL173C, strain kem1, active compounds read low 0.999 | locus YGL227W, strain vid30, active compounds read low 1 | locus YGL240W, strain doc1, active compounds read low 1.03 | locus YGL248W, strain PDE1, active compounds read low 1.01 | locus YGL253W, strain hxk2, active compounds read low 0.994 | locus YGR135W, strain pre9, active compounds read low 0.998 | locus YGR252W, strain gcn5, active compounds read low 0.958 | locus YHR013C, strain ard1, active compounds read low 1 | locus YHR027C, strain rpn1, active compounds read low 1 | locus YHR030C, strain SLT2, active compounds read low 1.01 and 0.962 | locus YHR079C, strain IRE1 (second series), active compounds read low 1.02 | locus YHR079C, strain IRE1, active compounds read low 0.953 | locus YHR094C, strain hxt1, active compounds read low 1.03 | locus YHR129C, strain ARP1, active compounds read low 0.999 | locus YHR142W, strain chs7, active compounds read low 0.978 | locus YHR200W, strain rpn10, active compounds read low 1.02 | locus YIL066C, strain RNR3, active compounds read low 1.01 | locus YIL073C, strain SPO22, active compounds read low 1.03 | locus YIL125W, strain kgd1, active compounds read low 1.01 | locus YIR030C, strain dcg1, active compounds read low 1.02 | locus YJL092W, strain hpr5, active compounds read low 1 | locus YJL095W, strain BCK1 (second series), active compounds read low 1.01 | locus YJL095W, strain BCK1, active compounds read low 0.994 and 0.971 | locus YJL115W, strain asf1, active compounds read low 1 | locus YJL129C, strain trk1, active compounds read low 0.952 | locus YJL134W, strain LCB3, active compounds read low 1.01 | locus YJL154C, strain vps35, active compounds read low 1 | locus YJL164C, strain tpk1, active compounds read low 1.01 | locus YJL166W, strain qcr8, active compounds read low 1.02 | locus YJL168C, strain set2, active compounds read low 1.02 | locus YJL187C, strain SWE1 (second series), active compounds read low 1.01 | locus YJL187C, strain SWE1, active compounds read low 0.999 | locus YJR043C, strain POL32, active compounds read low 1.02
